{"source": "PubChem BioAssay (NCI)", "note": "Compounds without any hit were thinned out: in the full panel of roughly 83,000, 20% have a hit.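 Treatment: one concentration, 48 hours, 96-well format. Scoring: percent growth, with anything below 10 considered active.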 Active and inactive are the calls of the source."}
{"test_system": "OVCAR-8 ovarian", "experiment": "NCI-60 one-dose screen, 48 h (100 = growth as untreated, 0 = no growth, -100 = all killed)", "details": "10 µM unless noted"}
{"smiles": "CC(C)=CCC[C@](C)(O)[C@H]1CC[C@]2(C)[C@@H]1CC[C@@H]1[C@@]3(C)C/C(=C/c4ccccc4)C(=O)C(C)(C)[C@@H]3CC[C@]12C", "growth": "93.4% (inactive)"}
{"smiles": "O=C1Nc2ccccc2/C1=C\\c1c(-c2ccc(F)cc2)nc2ccccn12", "growth": "86.8% (inactive)"}
{"smiles": "CC(c1ccccc1)C(C(=O)c1ccccc1)c1ccccc1", "note": "(stereo not given)", "growth": "63.7% (inactive)"}
{"smiles": "CC(=O)[C@H]1CCC/C=C/[C@@H]2C[C@H](O)C[C@H]2[C@H](O)/C=C/C(=O)O1", "growth": "11.3% (inactive)"}
{"smiles": "O=C1C=CC(=O)N1c1cccc(Cl)c1", "growth": "107% (inactive)"}
{"smiles": "COc1cc(/C=C\\c2cc(/C=C\\c3ccc(O)c(OC)c3)n(C(=O)COc3ccccc3)n2)ccc1O", "growth": "3.26% (active)"}
{"smiles": "N#C/C(=C\\c1cccc(C#N)c1)c1ccccc1", "growth": "111% (inactive)"}
{"smiles": "COc1cc2cc(Oc3cccc(NC(=O)Nc4cc(C(F)(F)F)cc(C(F)(F)F)c4)c3)c(C)nc2cc1OC", "growth": "14.2% (inactive)"}
{"smiles": "Cc1ccc(-n2nc3c(c(C#N)c2=O)CC(c2ccccc2[N+](=O)[O-])C([N+](=O)[O-])=C3O)cc1", "note": "(stereo not given)", "growth": "90.2% (inactive)"}
{"smiles": "CCN(c1ccccc1)S(=O)(=O)c1cc([N+](=O)[O-])ccc1Cl", "growth": "79.8% (inactive)"}
{"smiles": "Cc1nc2sccn2c1-c1cn2ccsc2n1", "growth": "96% (inactive)"}
{"smiles": "Cc1cc(Cl)nc(N(CCNc2ccnc3cc(Cl)ccc23)Cc2ccccn2)n1", "growth": "39.3% (inactive)"}
{"smiles": "CSc1nc2sc3cccc(Cl)c3n2c(=N)c1C#N", "growth": "99.3% (inactive)"}
{"smiles": "COc1ccc(C(=O)CC#N)cc1", "growth": "103% (inactive)"}
{"smiles": "COC(=O)C(CC=O)C(=O)C(=O)Nc1cccc(C(F)(F)F)c1", "note": "(stereo not given)", "growth": "90.5% (inactive)"}
{"smiles": "COc1cc(/C=C\\c2cc(OC)c(OC)c(OC)c2)cc(N)c1OC", "growth": "89.3% (inactive)"}
{"smiles": "CC1(C)NCCC[C@]2(C)[C@H]3CC[C@@H]4[C@H]5[C@H](C(=O)/C=C/c6ccco6)CC[C@]5(CO)CC[C@@]4(C)[C@]3(C)CC[C@@H]12", "growth": "95.2% (inactive)"}
{"smiles": "O=C(/C=C/c1c(-c2ccc(Cl)cc2)nn(-c2ccccc2)c1C(F)(F)F)c1ccc(Cl)cc1", "growth": "77.8% (inactive)"}
{"smiles": "Cn1cc(-c2csc(-c3c[nH]c4ccccc34)n2)c2ccnc(Cl)c21", "growth": "78.3% (inactive)"}
{"smiles": "O=C1CC(=O)OC(c2ccc([N+](=O)[O-])cc2)O1", "growth": "11.6% (inactive)"}
{"smiles": "C=CCn1c(-c2ccc(-c3nc4ccc(C)cc4[nH]3)cc2)n[nH]c1=S", "growth": "94.4% (inactive)"}
{"smiles": "Cn1cc(-c2nc(-c3c[nH]c4c(Cl)nccc34)cs2)c2cc(Br)ccc21", "growth": "80.2% (inactive)"}
{"smiles": "COc1cc(C2C3=C(COC3=O)N(CCO)c3cc4c(cc32)OCO4)cc(OC)c1OC", "note": "(stereo not given)", "growth": "28.4% (inactive)"}
{"smiles": "CC(C)c1ccc(Nc2ccc3c(OCCCN4CCN(C)CC4)cccc3n2)cc1", "growth": "88.7% (inactive)"}
{"smiles": "COc1cc(NC(=O)CSc2nc3ccc(C)cc3c(=O)n2Cc2ccccc2)cc(OC)c1OC", "growth": "41.3% (inactive)"}
{"smiles": "N#Cc1c(-c2cccc([N+](=O)[O-])c2)nc(SCC(=O)c2ccc(Cl)cc2)[nH]c1=O", "growth": "99.3% (inactive)"}
{"smiles": "COc1cc(CC(=O)n2ncc3ccc(N)cc32)cc(OC)c1OC", "growth": "104% (inactive)"}
{"smiles": "Oc1ccc(C2c3ccccc3Oc3ccccc32)c2cccnc12", "growth": "7.16% (active)"}
{"smiles": "COc1cc(C2C3=C(COC3=O)N(CCO)c3cc4c(cc32)CCC4)cc(OC)c1OC", "note": "(stereo not given)", "growth": "31.5% (inactive)"}
{"smiles": "Cc1ccc(-c2nc3ccccn3c2/C=C2/C(=O)Nc3cc(Cl)ccc32)cc1", "growth": "91.7% (inactive)"}
{"smiles": "CCNc1nc2ccc(Nc3ccnc4cc(Cl)ccc34)cc2[nH]1", "growth": "75.8% (inactive)"}
{"smiles": "N#CC(C(=O)/C(=N/NC(=O)c1ccccc1O)C(C#N)c1ccccc1)c1ccccc1", "note": "(stereo not given)", "growth": "52.3% (inactive)"}
{"smiles": "C#Cc1cccc(NC(=O)c2cccc(NC(=O)CCl)c2)c1", "growth": "-28.3% [8.25 µM] (active)"}
{"smiles": "Cc1nc2ccc(Cl)cn2c1-c1nnc(SCc2ccc([N+](=O)[O-])cc2)o1", "growth": "36.8% (inactive)"}
{"smiles": "Cc1c2cc[nH]c(=O)c2c(C)c2c1[nH]c1cc(OCCN3CCN(C)CC3)ccc12", "growth": "5.54% (active)"}
{"smiles": "Cc1cc2c(c(C)c1Cl)C(=O)/C(=C/c1ccc(O)c(O)c1)O2", "growth": "99.8% (inactive)"}
{"smiles": "O=C1/C=C/[C@@H](O)[C@@H]2C[C@@H](O)C[C@H]2/C=C/CCC[C@H](CCc2ccc3ncccc3c2)O1", "growth": "18% (inactive)"}
{"smiles": "COc1ccc(-c2cnc3c(-c4cccc5ncccc45)cnn3c2)cc1", "growth": "26.8% (inactive)"}
{"test_system": "OVCAR-5 ovarian", "experiment": "NCI-60 one-dose screen, 48 h (100 = growth as untreated, 0 = no growth, -100 = all killed)", "details": "10 µM unless noted"}
{"smiles": "CC(C)=CCC[C@](C)(O)[C@H]1CC[C@]2(C)[C@@H]1CC[C@@H]1[C@@]3(C)C/C(=C/c4ccccc4)C(=O)C(C)(C)[C@@H]3CC[C@]12C", "growth": "102% (inactive)"}
{"smiles": "O=C1Nc2ccccc2/C1=C\\c1c(-c2ccc(F)cc2)nc2ccccn12", "growth": "77.5% (inactive)"}
{"smiles": "CC(c1ccccc1)C(C(=O)c1ccccc1)c1ccccc1", "note": "(stereo not given)", "growth": "101% (inactive)"}
{"smiles": "CC(=O)[C@H]1CCC/C=C/[C@@H]2C[C@H](O)C[C@H]2[C@H](O)/C=C/C(=O)O1", "growth": "32.3% (inactive)"}
{"smiles": "O=C1C=CC(=O)N1c1cccc(Cl)c1", "growth": "111% (inactive)"}
{"smiles": "COc1cc(/C=C\\c2cc(/C=C\\c3ccc(O)c(OC)c3)n(C(=O)COc3ccccc3)n2)ccc1O", "growth": "22.1% (inactive)"}
{"smiles": "N#C/C(=C\\c1cccc(C#N)c1)c1ccccc1", "growth": "100% (inactive)"}
{"smiles": "COc1cc2cc(Oc3cccc(NC(=O)Nc4cc(C(F)(F)F)cc(C(F)(F)F)c4)c3)c(C)nc2cc1OC", "growth": "14.6% (inactive)"}
{"smiles": "Cc1ccc(-n2nc3c(c(C#N)c2=O)CC(c2ccccc2[N+](=O)[O-])C([N+](=O)[O-])=C3O)cc1", "note": "(stereo not given)", "growth": "99.8% (inactive)"}
{"smiles": "CCN(c1ccccc1)S(=O)(=O)c1cc([N+](=O)[O-])ccc1Cl", "growth": "67.4% (inactive)"}
{"smiles": "Cc1nc2sccn2c1-c1cn2ccsc2n1", "growth": "87.7% (inactive)"}
{"smiles": "Cc1cc(Cl)nc(N(CCNc2ccnc3cc(Cl)ccc23)Cc2ccccn2)n1", "growth": "74.3% (inactive)"}
{"smiles": "CSc1nc2sc3cccc(Cl)c3n2c(=N)c1C#N", "growth": "119% (inactive)"}
{"smiles": "COc1ccc(C(=O)CC#N)cc1", "growth": "105% (inactive)"}
{"smiles": "COC(=O)C(CC=O)C(=O)C(=O)Nc1cccc(C(F)(F)F)c1", "note": "(stereo not given)", "growth": "112% (inactive)"}
{"smiles": "COc1cc(/C=C\\c2cc(OC)c(OC)c(OC)c2)cc(N)c1OC", "growth": "87.7% (inactive)"}
{"smiles": "CC1(C)NCCC[C@]2(C)[C@H]3CC[C@@H]4[C@H]5[C@H](C(=O)/C=C/c6ccco6)CC[C@]5(CO)CC[C@@]4(C)[C@]3(C)CC[C@@H]12", "growth": "101% (inactive)"}
{"smiles": "O=C(/C=C/c1c(-c2ccc(Cl)cc2)nn(-c2ccccc2)c1C(F)(F)F)c1ccc(Cl)cc1", "growth": "102% (inactive)"}
{"smiles": "Cn1cc(-c2csc(-c3c[nH]c4ccccc34)n2)c2ccnc(Cl)c21", "growth": "127% (inactive)"}
{"smiles": "O=C1CC(=O)OC(c2ccc([N+](=O)[O-])cc2)O1", "growth": "-3.68% (active)"}
{"smiles": "C=CCn1c(-c2ccc(-c3nc4ccc(C)cc4[nH]3)cc2)n[nH]c1=S", "growth": "101% (inactive)"}
{"smiles": "COc1cc(C2C3=C(COC3=O)N(CCO)c3cc4c(cc32)OCO4)cc(OC)c1OC", "note": "(stereo not given)", "growth": "27.7% (inactive)"}
{"smiles": "CC(C)c1ccc(Nc2ccc3c(OCCCN4CCN(C)CC4)cccc3n2)cc1", "growth": "81.2% (inactive)"}
{"smiles": "COc1cc(NC(=O)CSc2nc3ccc(C)cc3c(=O)n2Cc2ccccc2)cc(OC)c1OC", "growth": "96.3% (inactive)"}
{"smiles": "COc1cc(CC(=O)n2ncc3ccc(N)cc32)cc(OC)c1OC", "growth": "91.9% (inactive)"}
{"smiles": "COc1cc(C2C3=C(COC3=O)N(CCO)c3cc4c(cc32)CCC4)cc(OC)c1OC", "note": "(stereo not given)", "growth": "8% (active)"}
{"smiles": "CCNc1nc2ccc(Nc3ccnc4cc(Cl)ccc34)cc2[nH]1", "growth": "113% (inactive)"}
{"smiles": "C#Cc1cccc(NC(=O)c2cccc(NC(=O)CCl)c2)c1", "growth": "8.37% [8.25 µM] (active)"}
{"smiles": "Cc1nc2ccc(Cl)cn2c1-c1nnc(SCc2ccc([N+](=O)[O-])cc2)o1", "growth": "83.7% (inactive)"}
{"smiles": "Cc1c2cc[nH]c(=O)c2c(C)c2c1[nH]c1cc(OCCN3CCN(C)CC3)ccc12", "growth": "16.1% (inactive)"}
{"smiles": "Cc1cc2c(c(C)c1Cl)C(=O)/C(=C/c1ccc(O)c(O)c1)O2", "growth": "117% (inactive)"}
{"smiles": "COc1ccc(-c2cnc3c(-c4cccc5ncccc45)cnn3c2)cc1", "growth": "82.1% (inactive)"}
